Whole data set: some 16,000 sequences, median “rpm ratio (pull-down/input)” near 0.5, cut for the highest 2% near 5.5. The sample as a whole holds a higher share of the highest values than the screen did.

In this test the target is T1, MBP-FoxP3dN (Mus musculus, UniProt Q99JB6 188-423).
T1 sequence: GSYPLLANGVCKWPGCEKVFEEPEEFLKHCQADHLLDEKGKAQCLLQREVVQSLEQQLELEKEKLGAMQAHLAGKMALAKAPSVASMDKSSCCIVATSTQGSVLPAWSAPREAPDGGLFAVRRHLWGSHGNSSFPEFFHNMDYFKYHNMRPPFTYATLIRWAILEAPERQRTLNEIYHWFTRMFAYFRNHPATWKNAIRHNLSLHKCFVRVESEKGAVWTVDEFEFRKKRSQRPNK
The test can be described thus: PD-seq (MBP pull-down with sequencing); 20 mM Tris-HCl pH 7.5, 100 mM NaCl, 1.5 mM MgCl2, 0.4 uM protein, 0.1 uM dsDNA library, 30 min, room temperature, amylose pull-down; high values mean tight binding. The note with it: protein: recombinant; tags: His6-MBP; chain copies: 2; dsDNA, one strand shown. The essentials: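 Protein and DNA were mixed at 0.4 µM and 0.1 µM and held for 30 min at room temperature in Tris pH 7.5 buffer with NaCl and MgCl2; the protein was a His6-MBP-tagged, N-terminally truncated mouse FoxP3 or FoxP1 fragment from E. coli, and the DNA a Klenow-filled double-stranded degenerate library. Amylose resin captured the complexes, which were washed three times. Binding is read as reads-per-million enrichment of pull-down versus input after Illumina sequencing, with replicates pooled.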
Regarding “GATGATTGTTCTCCCAGCTGATGAATTTGCATGTTCGAGTAAACAAATTTTCCTAATCTTTCTGTTCAAGCGCCATCTAC”, the binding signal is 3.83 RPM ratio (pull-down/input).
Take “GATGATTGTTCTCCCAGCTGATGAATTATCGTATTCGAGTAAACAAATTTTCCTAATCTTTCTGTTCAAGCGCCATCTAC”: the binding signal was 1.35 RPM ratio (pull-down/input).
Turning to “GATGATTGTTCTCCCAGCTGATGAATTGTGTTCATCGAGTAAACAAATTTTCCTAATCTTTCTGTTCAAGCGCCATCTAC”, the binding signal is 1.77 RPM ratio (pull-down/input).
As for “GATGATTGTTCTCCCAGCTGATGAATTGCGCTGATCGAGTAAACAAATTTTCCTAATCTTTCTGTTCAAGCGCCATCTAC”, the figure is 0.898 RPM ratio (pull-down/input); as for “GATGATTGTTCTCCCAGCTGATGAATTCAGCCACTCGAGTAAACAAATTTTCCTAATCTTTCTGTTCAAGCGCCATCTAC”, 5.07 RPM ratio (pull-down/input); as for “GATGATTGTTCTCCCAGCTGATGAATTCCTATTGTCGAGTAAACAAATTTTCCTAATCTTTCTGTTCAAGCGCCATCTAC”, 0.764 RPM ratio (pull-down/input).
For “GATGATTGTTCTCCCAGCTGATGAATTAGGTGGCTCGAGTAAACAAATTTTCCTAATCTTTCTGTTCAAGCGCCATCTAC”, the binding signal was 0.625 RPM ratio (pull-down/input).
For “GATGATTGTTCTCCCAGCTGATGAATTTGTATACTCGAGTAAACAAATTTTCCTAATCTTTCTGTTCAAGCGCCATCTAC” the value was 7.1 RPM ratio (pull-down/input).
As for “GATGATTGTTCTCCCAGCTGATGAATTCAGCAAATCGAGTAAACAAATTTTCCTAATCTTTCTGTTCAAGCGCCATCTAC”, the binding signal is 0.539 RPM ratio (pull-down/input).
Regarding “GATGATTGTTCTCCCAGCTGATGAATTAATTTGCTCGAGTAAACAAATTTTCCTAATCTTTCTGTTCAAGCGCCATCTAC”, the binding signal is 3.03 RPM ratio (pull-down/input).
As for “GATGATTGTTCTCCCAGCTGATGAATTTGTTCTTTCGAGTAAACAAATTTTCCTAATCTTTCTGTTCAAGCGCCATCTAC”, the figure is 2.28 RPM ratio (pull-down/input); as for “GATGATTGTTCTCCCAGCTGATGAATTGCGTTTTTCGAGTAAACAAATTTTCCTAATCTTTCTGTTCAAGCGCCATCTAC”, 2.11 RPM ratio (pull-down/input).
As for “GATGATTGTTCTCCCAGCTGATGAATTTTGTTGTTCGAGTAAACAAATTTTCCTAATCTTTCTGTTCAAGCGCCATCTAC”, the figure is 8.13 RPM ratio (pull-down/input); as for “GATGATTGTTCTCCCAGCTGATGAATTAGGCAGCTCGAGTAAACAAATTTTCCTAATCTTTCTGTTCAAGCGCCATCTAC”, 1.13 RPM ratio (pull-down/input).
For “GATGATTGTTCTCCCAGCTGATGAATTGGGTTAGTCGAGTAAACAAATTTTCCTAATCTTTCTGTTCAAGCGCCATCTAC” the value was 0.756 RPM ratio (pull-down/input); for “GATGATTGTTCTCCCAGCTGATGAATTGTGTATATCGAGTAAACAAATTTTCCTAATCTTTCTGTTCAAGCGCCATCTAC”, 6.5 RPM ratio (pull-down/input).
As to “GATGATTGTTCTCCCAGCTGATGAATTCCTCGACTCGAGTAAACAAATTTTCCTAATCTTTCTGTTCAAGCGCCATCTAC”, the binding signal was 0.213 RPM ratio (pull-down/input).
Consider “GATGATTGTTCTCCCAGCTGATGAATTTTTGTGTTCGAGTAAACAAATTTTCCTAATCTTTCTGTTCAAGCGCCATCTAC”, for which the binding signal was 1.04 RPM ratio (pull-down/input).
Take “GATGATTGTTCTCCCAGCTGATGAATTGTTCCATTCGAGTAAACAAATTTTCCTAATCTTTCTGTTCAAGCGCCATCTAC”: the binding signal is 0.579 RPM ratio (pull-down/input).
As for “GATGATTGTTCTCCCAGCTGATGAATTTACCGCATCGAGTAAACAAATTTTCCTAATCTTTCTGTTCAAGCGCCATCTAC”, the figure is 1.17 RPM ratio (pull-down/input).
For “GATGATTGTTCTCCCAGCTGATGAATTTGTTGTTTCGAGTAAACAAATTTTCCTAATCTTTCTGTTCAAGCGCCATCTAC” the value was 7.66 RPM ratio (pull-down/input); for “GATGATTGTTCTCCCAGCTGATGAATTTATGCGGTCGAGTAAACAAATTTTCCTAATCTTTCTGTTCAAGCGCCATCTAC”, 1.09 RPM ratio (pull-down/input); for “GATGATTGTTCTCCCAGCTGATGAATTACAACTCTCGAGTAAACAAATTTTCCTAATCTTTCTGTTCAAGCGCCATCTAC”, 0.948 RPM ratio (pull-down/input).
As for “GATGATTGTTCTCCCAGCTGATGAATTGTCTGTGTCGAGTAAACAAATTTTCCTAATCTTTCTGTTCAAGCGCCATCTAC”, the figure is 0.563 RPM ratio (pull-down/input).
With “GATGATTGTTCTCCCAGCTGATGAATTGTGGGGGTCGAGTAAACAAATTTTCCTAATCTTTCTGTTCAAGCGCCATCTAC”, the binding signal was 0.783 RPM ratio (pull-down/input).
For “GATGATTGTTCTCCCAGCTGATGAATTTAGATTCTCGAGTAAACAAATTTTCCTAATCTTTCTGTTCAAGCGCCATCTAC” the value was 0.815 RPM ratio (pull-down/input); for “GATGATTGTTCTCCCAGCTGATGAATTTGTTGCATCGAGTAAACAAATTTTCCTAATCTTTCTGTTCAAGCGCCATCTAC”, 7.07 RPM ratio (pull-down/input); for “GATGATTGTTCTCCCAGCTGATGAATTCTTAGTTTCGAGTAAACAAATTTTCCTAATCTTTCTGTTCAAGCGCCATCTAC”, 0.302 RPM ratio (pull-down/input).
For “GATGATTGTTCTCCCAGCTGATGAATTGTTTGTGTCGAGTAAACAAATTTTCCTAATCTTTCTGTTCAAGCGCCATCTAC” the value was 8.22 RPM ratio (pull-down/input); for “GATGATTGTTCTCCCAGCTGATGAATTGTGTTGATCGAGTAAACAAATTTTCCTAATCTTTCTGTTCAAGCGCCATCTAC”, 7.06 RPM ratio (pull-down/input).
As for “GATGATTGTTCTCCCAGCTGATGAATTGGCATCCTCGAGTAAACAAATTTTCCTAATCTTTCTGTTCAAGCGCCATCTAC”, the binding signal is 4.28 RPM ratio (pull-down/input).
For the sequence “GATGATTGTTCTCCCAGCTGATGAATTTAGGGCTTCGAGTAAACAAATTTTCCTAATCTTTCTGTTCAAGCGCCATCTAC”, the binding signal is 0.514 RPM ratio (pull-down/input).
